Screens deposited in PubChem by Broad Institute.
esBAF inh = blocks esBAF chromatin remodeling in mouse ES cells. 350,000 tested, 2% active. AID 602393. Bmi1-luciferase knock-in reporter, 24 h; 100% = twice the neutral-well signal. reporter increase, % at 12.5 µM; in the data active means activation above about 40%; inconclusive means no clear call, values can overlap the other calls;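 further: 0% = median of the plate's neutral control wells and 100% = double that signal; a rise in the Bmi1 reporter signal indicates esBAF inhibition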
HSF1 activator = increases HSF-1 driven luciferase reporter signal; activation, % at 9 µM; NIH3T3-HGL HSF-1 luciferase reporter, MG132, 8 h; 100% = twice DMSO control signal; AID 504408; 300,000 tested, 1.7% active;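 active means mean replicate activation of at least 50% with a set share of replicates each reaching 50%; inconclusive means only one of those two conditions met; inactive means mean below 50% and too few replicates reaching it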;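 further: 0% = median of the neutral control wells and 100% = twice that signal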
Vif inh = HIV Vif inhibition. inhibition, % at 7.49 µM. 340,000 tested, 0.35% active. AID 602346. HEK293T cells, Vif self-association by quenched fluorescence, imaging, 24 h; in the data active means inhibition above about 50%, passing the limit was not always enough; inconclusive means no clear call, values can overlap the other calls; inactive means below about 31%
HSF1 inh = HSF1 inhibition | NIH3T3-HGL HSE-luciferase, MG132-induced, luminescence 8 h; active compounds read low | activity change, negative = inhibition, % at 7.5 µM (by protocol) | 300,000 tested, 0.77% active;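 active means more than half of replicate wells show activity change below -50%, luminescence cut by over half; inconclusive means some wells, but at most half, below -50%; inactive means no replicate well below -50%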;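 further: luciferase reports HSF-1 transcriptional activity via heat shock element; 0% = median of DMSO wells and -100% = zero luminescence signal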
Starred values were filed as active, the others as inactive; ? = inconclusive; . = not tested or not shown. Compounds with a hit are over-represented: about 3.4% of the library has one in this group of screens.

SMILES | esBAF inh | HSF1 activator | Vif inh | HSF1 inh
CNC[C@H]1Oc2ccc(NS(=O)(=O)c3cn(C)cn3)cc2C(=O)N([C@@H](C)CO)C[C@H]1C | -4 | . | . | .
Cc1noc(C)c1S(=O)(=O)Nc1ccc2c(c1)C(=O)N([C@@H](C)CO)C[C@H](C)[C@@H](CN(C)C(=O)Nc1ccc(F)cc1)O2 | 1 | . | . | .
O=C(c1cc2cc(Cl)ccc2o1)N1CCCCCC1 | 65* | . | -9 | .
C[C@H]1CCCCO[C@H](CN(C)Cc2ccccc2)[C@@H](C)CN([C@@H](C)CO)C(=O)c2cc(N(C)C)ccc2O1 | -4 | . | . | .
COc1ccc(/C=C(\NC(=O)c2ccc(OC)cc2)C(=O)Nc2cccc(C(=O)O)c2)cc1 | 46* | 1 | -2 | -11
CN(C)c1ccc(/C=N/NC(=O)C2COc3ccccc3O2)o1 (configuration not stated) | . | -84 | -8 | -78*
Cc1c(Cl)cccc1NC(=O)CC(Cc1ccccc1)C(=O)O (configuration not stated) | 4 | 3 | 7 | 4
CC(/C=N/NC(=O)c1ccco1)=C\c1ccccc1 | -2 | 55* | . | 35
CN1C(=O)c2cc(NC(=O)c3ccc(C(F)(F)F)cc3)ccc2OC[C@@H]2O[C@@H](CC(=O)NCc3ccc4c(c3)OCO4)CC[C@H]21 | -5 | . | . | .
Cc1ccc(-c2cnn3c(N4CCOCC4)cc(C)nc23)cc1 | -29 | -68 | -1 | -68*
Cn1c(=N)n(CC(=O)c2cccs2)c2ccccc21 | 44* | 12 | 7 | 7
COc1ccc(C2=Nn3c(nnc3-c3ccccn3)SC2)cc1OC | -3 | -5 | 26 | -8
COc1ccccc1NC(=O)C(=O)N/N=C/c1cccs1 | 76* | 24 | -9 | 1
Cc1nc2c(-c3ccc(F)cc3)cnn2c2c1CCC2 | . | 52* | 5 | 26
O=S(=O)(Nc1cc(Sc2cccc3cccnc23)c(O)c2ccccc12)c1ccccc1 | . | 204* | . | 204
Nc1nnc(SCc2c(F)cccc2Cl)s1 | . | 77* | -1 | 45
CCCCNC(=O)C1CCN(Cc2ccc(OCc3ccccc3)cc2)CC1 | 51* | 14 | 22 | 18
C/C=C/C(=O)OCC(=O)Nc1ccccc1Br | . | 20 | 7 | 9
CCOC(=O)c1c(C)[nH]c(C(=O)OCC(=O)Nc2ccc(Cl)cn2)c1C | -1 | . | 11 | .
O=C(NCC1CCCC(CNC(=O)Nc2ccc(Cl)cn2)C1)Nc1ccc(Cl)cn1 (configuration not stated) | 25 | 56* | 1 | 29
O=C(Nc1cccc(-c2nc3cccnc3s2)c1)c1ccco1 | 36 | 5 | 97* | 8
Cn1c(SCc2c(Cl)cccc2Cl)nnc1-c1cccs1 | 48* | . | -16 | .
CCOc1c(Cl)cc(C2NC(=O)NC(C)=C2C(=O)NCc2ccccc2)cc1OC (configuration not stated) | 50* | -3 | 9 | -8
Cc1ccc(/C(N)=N/OC(=O)c2ccco2)cc1 | -25 | 55* | -2 | 26
Cn1cnc(S(=O)(=O)N2CCCCN3[C@H](CO)[C@@H](c4ccc(-c5cccc(F)c5)cc4)[C@@H]3C2)c1 | -7 | . | . | .
SMILES | esBAF inh | HSF1 activator | Vif inh | HSF1 inh
CC(=O)c1ccc(OCc2cc(C(=O)NC(C)CCn3cccn3)no2)cc1 (configuration not stated) | 71* | 28 | 0 | 26
O=C(COc1ccc2ccccc2c1Br)N1CCCCC1 | 76* | 7 | -8 | 16
CC(=O)c1sc(N/N=C\c2ccccc2O)nc1C | 17 | 56* | -3 | 26
C[C@H]1CN([C@@H](C)CO)C(=O)c2cc(NC(=O)C3CC3)ccc2O[C@@H]1CN(C)S(=O)(=O)c1ccc(Cl)cc1 | -6 | . | . | .
CCCNC(=O)[C@@H]1[C@@H](CO)[C@@H]2Cn3c(cccc3=O)[C@@H]2N1C(=O)CC1CC1 | -1 | . | . | .
COc1cccc(-c2noc(CCC(=O)N3CCN(c4cc(C)ccc4C)CC3)n2)c1 | 2 | . | -6 | .
CC(C)C(c1nnnn1Cc1ccc2c(c1)OCO2)N1CCN(C)CC1 (configuration not stated) | -3 | 5 | 66* | -4
CN1C/C(=C\c2ccc(N3CCOCC3)cc2)C(=O)/C(=C/c2ccc(N3CCOCC3)cc2)C1 | 3 | 133* | 22 | 67
O=C(O)COc1ccc(/C=N/n2c(COc3ccccc3)nc3ccccc3c2=O)cc1 | . | -1 | 4 | -1
COc1ccc(-c2noc(C3CCCN(C(=O)c4ccccc4)C3)n2)cc1 (configuration not stated) | 42* | 21 | -12 | 22
O=S(=O)(/N=C(/Nc1nc2ccccc2s1)c1ccccc1)c1ccccc1 | 66* | . | 8 | .
CN1CCN(NC(=O)/C=C/c2ccc(Br)cc2)CC1 | . | 82* | . | 40
CN(C)c1ccc(C(=S)Nc2ccccc2)cc1 | . | -85 | 0 | -82*
Cc1ccsc1C(=O)N/N=C/c1ccc2c(c1)OCO2 | . | 52* | 2 | 13
O=S(=O)(Nc1ccc(NS(=O)(=O)c2ccccc2)cc1)c1ccccc1 | . | . | 0 | .
Cc1nn(-c2ccccc2)c(C)c1C(=O)OCC(=O)NC12CC3CC(CC(C3)C1)C2 | 50* | 40 | -3 | 20
C=CCn1c(=N)n(CC(=O)c2ccc(Br)cc2)c2ccccc21 | -7 | -13 | -4 | 2
C[C@@H]1CN([C@@H](C)CO)C(=O)c2cc(/C=C/c3ccccc3)cnc2O[C@@H]1CN(C)Cc1ccc2c(c1)OCO2 | -2 | . | . | .
COc1ccc(NC(=O)N(C)C[C@H]2Oc3c(NC(=O)c4cnccn4)cccc3C(=O)N([C@@H](C)CO)C[C@@H]2C)cc1 | 9 | . | . | .
Cc1ccccc1C(=O)NCCOc1ccccc1Cl | 29 | 70* | 6 | 43
C#CCOCCOCCOCCNc1nc(N2CCN(C(=O)Cn3cc(CCCN=C(N)N)nn3)CC2)nc(N2CCN(C(=O)[C@H]([C@@H](C)CC)n3cc(CCCCN)nn3)CC2)n1 | -3 | . | -2 | .
Cc1ccnc(NCc2cc(Cl)cc(Cl)c2O)c1 | -3 | . | . | .
N#Cc1ccsc1NC(=O)CN1C(=O)NC2(CCCC2)C1=O | 45* | 8 | -10 | -6
NCC[C@@H]1CC[C@H](NC(=O)CCN2CCCCC2)[C@H](CO)O1 | -4 | . | . | .
C/C(=N\Nc1ccc(C(=O)O)cc1)c1ccc2c(c1)Nc1ccccc1S2 | 52* | -4 | -2 | -5
Cc1ccc(Nc2nc(N)nc(CCl)n2)c(C)c1 | . | -59 | -1 | -63*
CCC(=O)NC(c1ccccc1)c1nc2ccccc2[nH]1 (configuration not stated) | 49* | 6 | -11 | 24
Cc1ccc(S(=O)(=O)Nc2cccc3c2O[C@H](CN(C)C(=O)NC(C)C)[C@@H](C)CN([C@H](C)CO)C3=O)cc1 | -2 | . | . | .
CC(=O)N(C)C[C@@H]1Oc2cc(C#Cc3ccccc3)ccc2S(=O)(=O)N([C@@H](C)CO)C[C@@H]1C | 4 | . | . | .
